PubChem BioAssay (Tox21)
“And” between values parts separate entries of the source, which are not always exact repeats. Equal entries are not always repeated. The source made the active and inactive calls. Where a call stands in place of a potency, no number is given. Unless noted, calls follow the shape of the full dose curve.

System: not listed separately
Test: qHTS assay to identify small molecule antagonists of the thyroid receptor (TR) signaling pathway (AID 743065; active = well fitted inhibition curve with a large enough effect in the repeat runs; inconclusive = weak or mixed curves; inactive = no such curve, though single readings can be large or run the other way; also: potency is read from the fitted curve at half-maximal effect; nearly all actives have a fitted effect of over 55% in size)
Conditions: GH3.TRE-Luc, T3-stimulated luciferase inhibition, 23.5 h; series mostly up to 70.3 µM
Method in brief: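 GH3.TRE-Luc rat pituitary cells (two TREs driving luciferase) were dosed with compound, then stimulated with 1 nM T3 (final) for 23.5 h at 37 C. ONE-Glo luminescence was the read-out, with CellTiter-Fluor fluorescence as the cytotoxicity counter-screen.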
For `CN1CCN2c3ccccc3Cc3ccccc3C2C1` (stereo not given), the Potency was 23.7 µM (active). For `O=C1CCc2ccc(OCCCCN3CCN(c4cccc(Cl)c4Cl)CC3)cc2N1`, the Potency was 11.9 µM (active). For `CN1CCC[C@@H]1CCO[C@](C)(c1ccccc1)c1ccc(Cl)cc1`, the Potency was 26.6 µM (active). In the case of `CCCCCCCCCCCCCCCC[N+](C)(C)CC`, the Potency is reported as 4.22 µM (active) and 6.13 µM (active). In the case of `O=[N+]([O-])c1ccc(O)cc1C(F)(F)F`, the Potency is reported as 21.7 µM (active). For `CCOC(=O)c1ccc(C2CCC(NC[C@H](O)COc3ccc(O)c(NS(C)(=O)=O)c3)CC2)cc1` (stereo not given in full), the Potency was 28.3 µM (active). For `COc1cccc2c1C(=O)c1c(O)c3c(c(O)c1C2=O)C[C@@](O)(C(C)=O)C[C@@H]3O[C@H]1C[C@H](N)[C@H](O)[C@H](C)O1`, the Potency was 596 nM (active) and 154 nM (active).

System: thyroid hormone receptor (rat, GH3 cells)
Test: qHTS assay to identify small molecule agonists of the thyroid receptor (TR) signaling pathway (AID 743066)
Conditions: GH3.TRE-Luc cells, TR agonist luciferase, 24 h; series mostly up to 83.9 µM
For `Oc1cc(Cl)cc(Cl)c1Cl`, the outcome was “inactive”. In the case of `OC[C@H]1O[C@H](O[C@H]2O[C@H](CO)[C@@H](O)[C@H](O)[C@H]2O)[C@H](O)[C@@H](O)[C@@H]1O`, the outcome is reported as “inactive”. For `C/C=C/C=C/COC(=O)C(C)C`, the outcome was “inactive”. In the case of `CCCCCC(C)OC(=O)COc1ccc(Cl)c2cccnc12` (stereo not given), the outcome is reported as “inactive”. In the case of `CN(C)Cc1cc(C(C)(C)C)c(O)c(C(C)(C)C)c1`, the outcome is reported as “inactive”. In the case of `Cc1cc(C(C)(C)C)cc(C)c1CC1=NCCN1`, the outcome is reported as “inactive”. For `Cc1cc(C)c(/C=C2\C(=O)Nc3ccccc32)[nH]1`, the outcome was “inactive”. With `Cc1ccc(N/N=c2\c(=O)cc/c(=N\Nc3ccc(S(=O)(=O)O)cc3)c2=O)c(C)c1` the outcome was “inactive”. With `Nc1ccc(NCCO)c([N+](=O)[O-])c1` the outcome was “inactive”. With `O=C(c1ccc(O)c(O)c1)c1ccc(O)cc1O` the outcome was “inactive”. In the case of `CCOc1ccc2ccccc2c1C(=O)N[C@@H]1C(=O)N2[C@@H]1SC(C)(C)[C@@H]2C(=O)O`, the outcome is reported as “inactive”. For `CC(C)CCOC(=O)/C=C/c1ccccc1`, the outcome was “inactive”. For `C[C@H]1NCc2cc(-c3ccc4c(=O)c(C(=O)O)cn(C5CC5)c4c3OC(F)F)ccc21`, the outcome was “inactive”. With `CN1CCCCC1CCN1c2ccccc2Sc2ccc(S(C)=O)cc21` (stereo not given) the outcome was “inactive”. In the case of `CCC(=O)C(=O)CC`, the outcome is reported as “inactive”. For `Nc1cc(Cl)c(O)c(Cl)c1`, the outcome was “inactive”. With `O=S(=O)(O)c1ccc(N=Nc2c(O)ccc3ccccc23)cc1` the outcome was “inactive”. For `CC[C@H](C)COC(=O)/C=C/c1ccc(N=Cc2ccc(OC)cc2)cc1`, the outcome was “inactive”. With `O=c1c(O)c(-c2ccc(O)cc2O)oc2cc(O)cc(O)c12` the outcome was “inactive”. With `COCCOc1cc2cc(C(=O)NC3CCN(C(C)C)CC3)n(CC(=O)Nc3ccc(Cl)cn3)c2cn1` the outcome was “inactive”. With `Cl[Si](Cl)(c1ccccc1)c1ccccc1` the outcome was “inactive”. For `CC(C)(C)c1ccc(C(O)CCCN2CCC(C(O)(c3ccccc3)c3ccccc3)CC2)cc1` (stereo not given), the outcome was “inactive”. In the case of `NC(=S)NC(N)=S`, the outcome is reported as “inactive”. With `CCCCC/C=C\C/C=C\CCCCCCCC(=O)O` the outcome was “inactive”. For `O=C(Nc1ccc2c(O)c(N=Nc3ccc(N=Nc4ccc(S(=O)(=O)O)cc4)cc3)c(S(=O)(=O)O)cc2c1)c1ccccc1`, the outcome was “inactive”. For `O=C(O)c1cc(O)c2ccccc2c1O`, the outcome was “inactive”. With `[Cu+]` the outcome was “inactive”. With `Cc1cc(C(C)(C)C)c(O)c(C)c1Cn1c(=O)n(Cc2c(C)cc(C(C)(C)C)c(O)c2C)c(=O)n(Cc2c(C)cc(C(C)(C)C)c(O)c2C)c1=O` the outcome was “inactive”. For `CC(N=C(NC#N)Nc1ccncc1)C(C)(C)C` (stereo not given), the outcome was “inactive”. In the case of `COc1cc(S(=O)(=O)O)c(C)cc1N=Nc1c(O)ccc2cc(S(=O)(=O)O)ccc12`, the outcome is reported as “inactive”. In the case of `CCCCCCCCCCCCCC[N+](C)(C)Cc1ccccc1`, the outcome is reported as “inactive”.

Target: Estrogen receptor (Homo sapiens) (UniProt P03372)
Sequence (P03372 whole entry, looked up): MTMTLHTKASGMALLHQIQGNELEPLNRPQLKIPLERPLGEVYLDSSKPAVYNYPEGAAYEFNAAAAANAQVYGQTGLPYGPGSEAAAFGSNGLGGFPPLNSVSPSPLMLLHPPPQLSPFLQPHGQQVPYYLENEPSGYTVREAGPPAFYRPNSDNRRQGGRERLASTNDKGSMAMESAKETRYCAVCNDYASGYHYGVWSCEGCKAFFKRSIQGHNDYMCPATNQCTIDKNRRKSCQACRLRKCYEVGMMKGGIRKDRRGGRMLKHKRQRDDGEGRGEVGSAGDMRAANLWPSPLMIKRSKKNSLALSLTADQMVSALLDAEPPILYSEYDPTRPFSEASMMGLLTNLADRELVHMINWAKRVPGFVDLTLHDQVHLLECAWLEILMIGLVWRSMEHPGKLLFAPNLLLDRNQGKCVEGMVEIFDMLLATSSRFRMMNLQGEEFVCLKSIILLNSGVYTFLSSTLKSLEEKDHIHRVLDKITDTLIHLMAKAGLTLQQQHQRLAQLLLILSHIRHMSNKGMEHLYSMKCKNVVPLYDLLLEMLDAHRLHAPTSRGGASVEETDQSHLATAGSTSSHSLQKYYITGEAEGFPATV
Test: qHTS assay to identify small molecule antagonists of the estrogen receptor alpha (ER-alpha) signaling pathway (AID 743069; active = well fitted curve in the direction sought with a large enough effect in the signal ratio in the repeat runs, not every such curve was filed as active; inconclusive = weak or mixed curves, or effect the other way; inactive = no such curve, though single readings can be large or run the other way; the % refers to the signal ratio; also: potency is read from the fitted curve at half-maximal effect)
Conditions: HEK293 ER-alpha-UAS-bla, beta-lactamase ratio, antagonist mode; series mostly up to 69.4 µM
Method in brief: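 Beta-lactamase FRET fluorescence is read after 2 hr at room temperature with LiveBLAzer B/G substrate. Before that, ER-alpha-bla HEK293 cells sit 4 hr after plating, then receive compound plus 17beta-estradiol and incubate 18 hr at 37C.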
For `Cc1cc(C(C)(C)C)cc(C)c1CC1=NCCN1`, the Potency was “inactive”. In the case of `Cc1cc(C)c(/C=C2\C(=O)Nc3ccccc32)[nH]1`, the Potency is reported as 26.8 µM [inconclusive] (active). With `Cc1ccc(N/N=c2\c(=O)cc/c(=N\Nc3ccc(S(=O)(=O)O)cc3)c2=O)c(C)c1` the Potency was “inactive”. For `O=C(c1ccc(O)c(O)c1)c1ccc(O)cc1O`, the Potency was 34.6 µM [inconclusive] (active). In the case of `CCOc1ccc2ccccc2c1C(=O)N[C@@H]1C(=O)N2[C@@H]1SC(C)(C)[C@@H]2C(=O)O`, the Potency is reported as “inactive”. For `CC(C)CCOC(=O)/C=C/c1ccccc1`, the Potency was “inactive”. For `C[C@H]1NCc2cc(-c3ccc4c(=O)c(C(=O)O)cn(C5CC5)c4c3OC(F)F)ccc21`, the Potency was “inactive”. For `CN1CCCCC1CCN1c2ccccc2Sc2ccc(S(C)=O)cc21` (stereo not given), the Potency was “inactive”. For `O=S(=O)(O)c1ccc(N=Nc2c(O)ccc3ccccc23)cc1`, the Potency was “inactive”. For `Cl[Si](Cl)(c1ccccc1)c1ccccc1`, the Potency was “inactive”. In the case of `CC(C)(C)c1ccc(C(O)CCCN2CCC(C(O)(c3ccccc3)c3ccccc3)CC2)cc1` (stereo not given), the Potency is reported as “inactive”. With `NC(=S)NC(N)=S` the Potency was “inactive”. For `CCCCC/C=C\C/C=C\CCCCCCCC(=O)O`, the Potency was “inactive”. For `O=C(Nc1ccc2c(O)c(N=Nc3ccc(N=Nc4ccc(S(=O)(=O)O)cc4)cc3)c(S(=O)(=O)O)cc2c1)c1ccccc1`, the Potency was “inactive”. For `[Cu+]`, the Potency was “inactive”. With `Cc1cc(C(C)(C)C)c(O)c(C)c1Cn1c(=O)n(Cc2c(C)cc(C(C)(C)C)c(O)c2C)c(=O)n(Cc2c(C)cc(C(C)(C)C)c(O)c2C)c1=O` the Potency was 17.4 µM [inconclusive] (active). With `COc1cc(S(=O)(=O)O)c(C)cc1N=Nc1c(O)ccc2cc(S(=O)(=O)O)ccc12` the Potency was “inactive”.
